Results: PubChem BioAssay (EPA / NIEHS)
Active and inactive are the calls of the source. How the source made its calls: active means hit-call score of the fitted dose curve at least 0.9, where 1 is the maximum; inactive means score below 0.9.

Assay: ATG_GATA_CIS: Attagene CIS-FACTORIAL HepG2 Assay for human GATA Binding Protein (AID 2282944)
Conditions: HepG2 GATA cis-element reporter, Attagene multiplex mRNA; actives raise or lower the signal
Method: ATG_CIS is a cell-based, multiplexed-readout assay that uses HepG2, a human liver cell line, with measurements taken at 24 hours after chemical dosing in a 24-well plate.ATG_GATA_CIS is one of 52 assay component(s) measured or calculated from the ATG_CIS assay. It is designed to make measurements of mRNA induction, a form of inducible reporter, as detected with fluorescence intensity signals by Reverse transcription polymerase chain reaction (RT-PCR) and Capillary electrophoresis technology.Data from the assay component ATG_GATA_CIS was analyzed into 1 assay endpoint. This assay endpoint, ATG_GATA_CIS, was analyzed with bidirectional fitting relative to DMSO as the negative control and baseline of activity. Using a type of inducible reporter, measures of mRNA for gain or loss-of-signal activity can be used to understand the reporter gene at the transcription factor-level as they relate to the gene GATA1. Furthermore, this assay endpoint can be referred to as a primary readout, because this assay has produced multiple assay endpoints where this one serves a reporter gene function. To generalize the intended target to other relatable targets, this assay endpoint is annotated to the dna binding intended target family, where the subfamily is GATA proteins.
Human liver HepG2 cells are transiently transfected with multiple reporter transcription units (MRTUs) in 6-well plates using FuGene 6 reagent (Roche; 3 ml FuGene/1 mg DNA). The MRTU constructs are regulated by a cis-regulating element (promoter). […] A major difference between the CIS and TRANS system is that in CIS activities of endogenous TFs are measured, whereas the TRANS assay evaluates changes in activities of exogenous, chimeric NR-Gal4 proteins. […] At the end of 24 hour incubation, total RNA was isolated using TriZol reagent (Invitrogen). The isolated RNA is then reverse-transcribed using oligo(dT) primer and Mo-MLV reverse transcriptase (Invitrogen) with DNAse I (Ambion) treatment for 30 min. The one-tenth of the produced cDNA was amplified by PCR using Taq DNA polymerase (Invitrogen) and two reporter sequence-specific primers. The PCR products were fluorescently labeled by primer extension with 6-arboxyfluorescein (6-FAM) 5'-labeled reporter sequence-specific primer (2 min at 95 C, 20 s at 68 C and 10 min at 72 C) and these products were digested with 5U of HpaI (New England Biolabs) for 2h at 37 C. The fragments were purified using Qiaquick PCR columns (Qiagen), analyzed on an ABI 3130xL genetic analyzer (Applied Biosystems) with peak positions identified by using a set of X-rhodamine (ROX)-labeled MapMarker1000 molecular weight standards (BioVentures). The raw capillary electrophoresis data was processed using Attagraph software (Attagene).

Q: Which outcome does the source give for `OCCCl` here?
A: inactive

Q: For `CCCCCCCCn1sccc1=O`, which AC50 is on record?
A: 18.4 µM (active)

Q: With `N#CC(Br)Br` as the molecule, how does the outcome read?
A: inactive

Q: With `C=CCc1ccc2c(c1)OCO2` as the molecule, how does the outcome read?
A: inactive

Q: Which outcome does the source give for `CN(C)C(=O)Nc1ccc(Cl)cc1` here?
A: inactive

Q: With `Oc1ccccc1Cl` as the molecule, how does the outcome read?
A: inactive

Q: With `CCC[CH2][Sn]([Cl])([CH2]CCC)[CH2]CCC` as the molecule, how does the outcome read?
A: inactive

Q: Which outcome does the source give for `N#CC(Br)(Br)C(N)=O` here?
A: inactive

Q: For `O=Cc1ccco1`, which outcome is on record?
A: inactive

Q: With `Clc1ccc(C(c2ccc(Cl)cc2)C(Cl)Cl)cc1` as the molecule, how does the outcome read?
A: inactive

Q: Which outcome does the source give for `Clc1ccc(Cl)c(Cl)c1` here?
A: inactive

Q: With `Nc1ccc(Cl)cc1N` as the molecule, how does the outcome read?
A: inactive

Q: For `Nc1ccc([N+](=O)[O-])cc1`, which outcome is on record?
A: inactive

Q: With `CCCCC(CC)COC(=O)c1ccc(C(=O)OCC(CC)CCCC)c(C(=O)OCC(CC)CCCC)c1` (stereo not given) as the molecule, how does the outcome read?
A: inactive

Q: For `c1ccc(NNc2ccccc2)cc1`, which outcome is on record?
A: inactive

Q: For `CCCCCOC(=O)c1ccccc1C(=O)OCCCCC`, which outcome is on record?
A: inactive

Q: For `CCCCCCCCCCCCCN1CC(C)OC(C)C1` (stereo not given), which outcome is on record?
A: inactive

Q: Which outcome does the source give for `CN(C)[C@@H]1C(=O)C(C(N)=O)=C(O)[C@@]2(O)C(=O)C3=C(O)c4c(O)cccc4[C@@](C)(O)[C@H]3C[C@@H]12` here?
A: inactive

Q: For `[O-][Cl+]O`, which outcome is on record?
A: inactive

Q: With `Nc1ccc(Cc2ccc(N)cc2)cc1` as the molecule, how does the outcome read?
A: inactive

Q: Which outcome does the source give for `CN(C)c1ccccc1` here?
A: inactive

Q: Which outcome does the source give for `O=C(Nc1ccccc1)c1ccccc1I` here?
A: inactive

Q: With `CNC(=O)Oc1cccc2c1OC(C)(C)C2` as the molecule, how does the outcome read?
A: inactive

Q: Which outcome does the source give for `[Cl-].[Cl-].[Hg+2]` here?
A: inactive

Q: Which outcome does the source give for `CC(C)(C)C(O)(CCc1ccc(Cl)cc1)Cn1cncn1` (stereo not given) here?
A: inactive

Q: For `CN(C)c1ccc(C(=O)c2ccc(N(C)C)cc2)cc1`, which outcome is on record?
A: inactive

Q: For `O=P(OCCCl)(OCCCl)OCCCl`, which outcome is on record?
A: inactive

Q: With `CCN(CC)N=O` as the molecule, how does the outcome read?
A: inactive

Q: Which outcome does the source give for `ClC1=C(Cl)C2(Cl)C3C(Cl)C=CC3C1(Cl)C2(Cl)Cl` (stereo not given) here?
A: inactive

Q: Which outcome does the source give for `O=C1CCCO1` here?
A: inactive

Q: With `CCCCOC(=O)c1ccccc1C(=O)OCc1ccccc1` as the molecule, how does the outcome read?
A: inactive

Q: For `Oc1ccc2ccc3cccc4ccc1c2c34`, which outcome is on record?
A: inactive

Q: Which outcome does the source give for `Cc1ccc(N)cc1` here?
A: inactive

Q: For `COC(=O)c1ccccc1N`, which outcome is on record?
A: inactive

Q: Which outcome does the source give for `CCCSC(=O)N(CCC)CCC` here?
A: inactive

Q: Which outcome does the source give for `CCN(CC)CCO` here?
A: inactive

Q: Which outcome does the source give for `CC(C)(C)OOC(C)(C)CCC(C)(C)OOC(C)(C)C` here?
A: inactive

Q: With `CCC(C)c1ccc(O)cc1` (stereo not given) as the molecule, how does the outcome read?
A: inactive

Q: Which outcome does the source give for `CC(O)CCO` (stereo not given) here?
A: inactive

Q: With `C[N+](C)(C)CC1CO1` (stereo not given) as the molecule, how does the outcome read?
A: inactive
